Seven molecules from PubChem BioAssay (EPA / NIEHS) can be followed below.

Experiment [1] can be described thus: ATG_ISRE_CIS: Attagene CIS-FACTORIAL HepG2 Assay for human Interferon Regulatory Factor 1 (IRF1) binding to an Interferon-Stimulated Response Element (ISRE) (AID 2282948). The note with it: HepG2 ISRE cis-reporter (Attagene), mRNA transcription readout; actives raise or lower the signal. The method in brief: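 Endogenous transcription factor activity read as reporter transcript abundance via RT-PCR and capillary electrophoresis. HepG2 cells transiently transfected, 24 h chemical exposure. Gain or loss fitted against DMSO baseline.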

Experiment [2] can be described thus: ATG_M_32_CIS: Attagene CIS-FACTORIAL HepG2 Assay for M32 Transcription Factor (Internal Marker) (AID 2282949).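 Further: background control marker of the multiplexed CIS panel rather than a real target.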 The note with it: HepG2 Attagene cis-factorial M32 reporter, mRNA; actives raise or lower the signal. The method in brief:
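HepG2 transfectants (cis-regulated reporter transcription units) dosed 24 h. Reporter mRNA by RT-PCR plus CE, analysed as gain or loss relative to DMSO.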

The nature of experiment [3]: ATG_M_06_CIS: Attagene CIS-FACTORIAL HepG2 Assay for M06 Transcription Factor (Internal Marker) (AID 2282950). The note with it: HepG2 Attagene CIS-FACTORIAL M06 internal marker reporter; actives raise or lower the signal. The method in brief: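 Steps: transfect HepG2 with multiplexed cis-element reporter constructs; dose chemical 24 h; extract RNA with DNase treatment; reverse-transcribe, PCR-amplify, 6-FAM label, HpaI digest; separate fragments by capillary electrophoresis. Activity fitted both directions versus DMSO.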

For experiment [4], the target named is Hypoxia-inducible factor 1-alpha (Homo sapiens) (UniProt Q16665). Put plainly: ATG_HIF1a_CIS: Attagene CIS-FACTORIAL HepG2 Assay for human Hypoxia Inducible Factor 1 (HIF1A) (AID 2282951). The note with it: HepG2 Attagene cis-factorial HIF1a reporter transcription; actives raise or lower the signal. The method in brief:
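Transient MRTU transfection of human HepG2 liver cells, 24 h compound treatment, then total RNA isolation, oligo(dT) reverse transcription, PCR amplification, fluorescent labelling and capillary electrophoresis of reporter fragments. Gain or loss relative to DMSO.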

Experiment [5] in a line: ATG_MRE_CIS: Attagene CIS-FACTORIAL HepG2 Assay for human Metal Responsive Element (MRE) (AID 2282954). The note with it: HepG2 MRE cis-reporter transcription, Attagene multiplex; actives raise or lower the signal. The method in brief: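 Endogenous MRE-dependent transcription read as reporter mRNA in transiently transfected human HepG2 cells at 24 h. RNA reverse-transcribed, PCR-amplified, labelled and resolved by capillary electrophoresis; gain or loss relative to DMSO.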

A short description of experiment [6]: ATG_PBREM_CIS: Attagene CIS-FACTORIAL HepG2 Assay for human Phenobarbital-responsive Enhancer Module (PBREM) (AID 2282955). The note with it: HepG2 PBREM cis-reporter, Attagene multiplexed transcription; actives raise or lower the signal. The method in brief:
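Endogenous transcription factors in human liver HepG2 cells drive a PBREM cis-element reporter, whose transcript level after 24 h treatment is quantified by RT-PCR with capillary electrophoresis; activity fitted in both directions against DMSO.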

A short description of experiment [7]: ATG_PXRE_CIS: Attagene CIS-FACTORIAL HepG2 Assay for human Pregnane X Receptor Element (PXRE) (AID 2282957). The note with it: HepG2 Attagene CIS-FACTORIAL PXRE reporter, mRNA; actives raise or lower the signal. The method in brief: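 Fluorescent capillary electrophoresis of amplified reporter cDNA gave the signal, collected 24 h after dosing HepG2 cells that held transfected cis-element reporter constructs.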

A short description of experiment [8]: ATG_PPRE_CIS: Attagene CIS-FACTORIAL HepG2 Assay for human Peroxisome Proliferator-activated Response Element (PPRE) (AID 2282958). The note with it: HepG2 PPRE cis-element reporter, Attagene transcription factor profiling; actives raise or lower the signal. The method in brief:
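HepG2, transient MRTU transfection (cis promoter elements, endogenous TFs). 24 h dosing. RNA → oligo(dT) RT → PCR → 6-FAM primer extension → HpaI digest → CE. Bidirectional fit vs DMSO.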

Experiment [9] is described as follows: ATG_RORE_CIS: Attagene CIS-FACTORIAL HepG2 Assay for human RAR-related Orphan Receptor Element (RORE) (AID 2282959). The note with it: HepG2 Attagene cis-factorial RORE reporter, mRNA; actives raise or lower the signal. The method in brief: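 Transient MRTU transfection of human HepG2 liver cells (FuGene 6); 24 h compound exposure; TriZol RNA, oligo(dT) RT, PCR, FAM labeling, HpaI cut, CE fragment analysis. DMSO = negative control/baseline.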

Experiment [10] can be described thus: ATG_Sox_CIS: Attagene CIS-FACTORIAL HepG2 Assay for human SRY-box transcription factor (SOX) (AID 2282960). The note with it: HepG2 Attagene cis-factorial SOX reporter, mRNA; actives raise or lower the signal. The method in brief:
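Endogenous factor activity in human liver HepG2 cells carrying transfected cis-regulated reporter units. RNA taken 24 h post-dose, reverse-transcribed, PCR-amplified and sized by capillary electrophoresis. Gain or loss of signal fitted relative to DMSO.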

Experiment [11] has as its target Transcription factor Sp1 (Homo sapiens) (UniProt P08047). The experiment in a line: ATG_Sp1_CIS: Attagene CIS-FACTORIAL HepG2 Assay for human Specificity Protein 1 (Sp1) (AID 2282961). The note with it: HepG2 Sp1 cis-reporter transcription, actives raise or lower the signal. The method in brief: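 Transient MRTU-transfected HepG2, 24 h compound exposure. Total RNA → oligo(dT) RT → PCR of reporter → 6-FAM primer extension → HpaI digest → CE. Endpoint fitted both directions vs DMSO.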

Experiment [12] can be described thus: ATG_SREBP_CIS: Attagene CIS-FACTORIAL HepG2 Assay for human Sterol Regulatory Element Binding (SREBP) (AID 2282962). The note with it: HepG2 Attagene cis-factorial SREBP reporter, mRNA; actives raise or lower the signal. The method in brief:
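Endogenous SREBP activity read as cis-element-driven reporter transcript in transiently transfected HepG2, 24 h post-dosing; quantified via RT-PCR plus capillary electrophoresis of fluorescent fragments. Gain or loss of signal fitted relative to DMSO baseline.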

Experiment [13] has as its target Signal transducer and activator of transcription 3 (Homo sapiens) (UniProt P40763). Put plainly: ATG_STAT3_CIS: Attagene CIS-FACTORIAL HepG2 Assay for human Signal Transducer and Activator of Transcription 3 (STAT3) (AID 2282963). The note with it: HepG2, Attagene cis-factorial STAT3 reporter transcription; actives raise or lower the signal. The method in brief:
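Readout is reporter transcript quantified by RT-PCR and capillary electrophoresis, with 6-FAM primer extension and HpaI digestion. Total RNA is taken 24 h after dosing transiently transfected HepG2 carrying cis-regulated reporter units. Bidirectional fit against DMSO.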

A short description of experiment [14]: ATG_TCF_b_cat_CIS: Attagene CIS-FACTORIAL HepG2 Assay for human T-Cell-Factor with beta-catenin (TCF/b-cat) (AID 2282965). The note with it: HepG2 TCF/beta-catenin cis-reporter transcription, actives raise or lower the signal. The method in brief:
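Endogenous transcription factor activity is captured through cis-promoter reporter constructs transiently introduced into human HepG2 liver cells. Induced reporter mRNA is measured after 24 h and fitted bidirectionally relative to DMSO.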

A short description of experiment [15]: ATG_TAL_CIS: Attagene CIS-FACTORIAL HepG2 Assay for human TAL Basal Promoter (AID 2282966).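 Further: background control endpoint measuring basal TAL promoter reporter mRNA not a specific factor.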 The note with it: HepG2 Attagene cis-factorial TAL promoter reporter; actives raise or lower the signal. The method in brief:
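Transiently transfected HepG2 (cis-regulated reporter units), 24 h treatment, mRNA read by fluorescent CE after RT-PCR; bidirectional fit, DMSO baseline.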

Experiment [16] addresses Hepatocyte nuclear factor 6 (Homo sapiens) (UniProt Q9UBC0). The experiment in a line: ATG_HNF6_CIS: Attagene CIS-FACTORIAL HepG2 Assay for human Hepatocyte Nuclear Factor 6 (HNF6) (AID 2282952). The note with it: HepG2 Attagene cis-factorial HNF6 reporter transcription; actives raise or lower the signal. The method in brief: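 Activity values derive from bidirectional fitting against DMSO of reporter mRNA levels, measured by capillary electrophoresis of labelled RT-PCR products from HepG2 cells exposed 24 h.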

Experiment [17] deals with Heat shock factor protein 1 (Homo sapiens) (UniProt Q00613). The experiment in a line: ATG_HSE_CIS: Attagene CIS-FACTORIAL HepG2 Assay for human Heat Shock Transcription Factor 1 (HSE) (AID 2282953). The note with it: HepG2 HSE cis-reporter, Attagene RNA transcription; actives raise or lower the signal. The method in brief:
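Cells were transfected with cis-element-driven reporter constructs, dosed for 24 h, then total RNA was reverse-transcribed and reporter cDNA amplified, FAM-labelled and digested with HpaI. Fragments were resolved by capillary electrophoresis; gain or loss was fitted against DMSO.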

A short description of experiment [18]: ATG_TA_CIS: Attagene CIS-FACTORIAL HepG2 Assay for human TA Basal Promoter (AID 2282964). The note with it: HepG2 Attagene CIS-factorial TA basal promoter reporter; actives raise or lower the signal. The method in brief:
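Steps: transfect HepG2 with MRTUs; dose 24 h; isolate RNA, DNase-treat, reverse-transcribe; PCR and FAM-label reporter cDNA; digest with HpaI 2h at 37 C; run capillary electrophoresis. Activity fitted both directions against DMSO.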

A short description of experiment [19]: ATG_GRE_CIS: Attagene CIS-FACTORIAL HepG2 Assay for human Glucocorticoid Response Elements (GRE) (AID 2282947). The note with it: HepG2 GRE cis-reporter, Attagene multiplex mRNA; actives raise or lower the signal. The method in brief:
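Reporter transcripts read by RT-PCR with capillary electrophoresis fluorescence after a 24 h chemical exposure of HepG2 cells transiently transfected with multiple cis-element reporter units. Gain or loss fitted against DMSO.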

The target in experiment [20] is Paired box protein Pax-6 (Homo sapiens) (UniProt P26367). Put plainly: ATG_Pax6_CIS: Attagene CIS-FACTORIAL HepG2 Assay for human Paired Box 6 (PAX6) (AID 2282956). The note with it: HepG2 CIS-FACTORIAL PAX6 reporter transcription, RNA readout; actives raise or lower the signal. The method in brief:
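Read-out is reporter transcript level, measured by RT-PCR with fluorescent primer extension and capillary electrophoresis after 24 h dosing of transfected HepG2 cells. Activity in either direction fitted relative to DMSO control.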

Structures are written as SMILES. Activity calls are given as the source filed them. How the source made its calls: active means hit-call score of the fitted dose curve at least 0.9, where 1 is the maximum; inactive means score below 0.9.

Chain of Signal transducer and activator of transcription 3 (Homo sapiens) (P40763 whole entry, looked up): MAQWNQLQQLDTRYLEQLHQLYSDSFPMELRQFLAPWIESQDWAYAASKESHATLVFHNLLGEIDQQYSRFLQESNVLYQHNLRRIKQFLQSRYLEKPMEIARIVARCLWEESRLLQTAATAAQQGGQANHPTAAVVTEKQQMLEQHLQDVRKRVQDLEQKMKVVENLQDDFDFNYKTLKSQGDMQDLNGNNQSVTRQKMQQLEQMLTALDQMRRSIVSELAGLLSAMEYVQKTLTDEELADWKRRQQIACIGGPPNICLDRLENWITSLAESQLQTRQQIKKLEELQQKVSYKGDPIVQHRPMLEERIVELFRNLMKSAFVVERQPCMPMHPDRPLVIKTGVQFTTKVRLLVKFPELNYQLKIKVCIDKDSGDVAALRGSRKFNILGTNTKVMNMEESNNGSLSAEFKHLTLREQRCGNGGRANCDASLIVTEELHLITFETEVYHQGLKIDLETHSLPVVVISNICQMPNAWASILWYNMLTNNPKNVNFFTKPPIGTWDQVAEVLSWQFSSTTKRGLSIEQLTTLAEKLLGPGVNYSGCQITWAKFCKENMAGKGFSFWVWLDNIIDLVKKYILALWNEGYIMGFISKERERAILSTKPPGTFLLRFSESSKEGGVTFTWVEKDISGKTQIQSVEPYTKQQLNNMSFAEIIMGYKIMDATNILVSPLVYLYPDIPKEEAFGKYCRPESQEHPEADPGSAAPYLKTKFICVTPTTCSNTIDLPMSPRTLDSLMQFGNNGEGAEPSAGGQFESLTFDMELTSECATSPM
Chain of Hypoxia-inducible factor 1-alpha (Homo sapiens) (Q16665 whole entry, looked up, the tested form may be a part): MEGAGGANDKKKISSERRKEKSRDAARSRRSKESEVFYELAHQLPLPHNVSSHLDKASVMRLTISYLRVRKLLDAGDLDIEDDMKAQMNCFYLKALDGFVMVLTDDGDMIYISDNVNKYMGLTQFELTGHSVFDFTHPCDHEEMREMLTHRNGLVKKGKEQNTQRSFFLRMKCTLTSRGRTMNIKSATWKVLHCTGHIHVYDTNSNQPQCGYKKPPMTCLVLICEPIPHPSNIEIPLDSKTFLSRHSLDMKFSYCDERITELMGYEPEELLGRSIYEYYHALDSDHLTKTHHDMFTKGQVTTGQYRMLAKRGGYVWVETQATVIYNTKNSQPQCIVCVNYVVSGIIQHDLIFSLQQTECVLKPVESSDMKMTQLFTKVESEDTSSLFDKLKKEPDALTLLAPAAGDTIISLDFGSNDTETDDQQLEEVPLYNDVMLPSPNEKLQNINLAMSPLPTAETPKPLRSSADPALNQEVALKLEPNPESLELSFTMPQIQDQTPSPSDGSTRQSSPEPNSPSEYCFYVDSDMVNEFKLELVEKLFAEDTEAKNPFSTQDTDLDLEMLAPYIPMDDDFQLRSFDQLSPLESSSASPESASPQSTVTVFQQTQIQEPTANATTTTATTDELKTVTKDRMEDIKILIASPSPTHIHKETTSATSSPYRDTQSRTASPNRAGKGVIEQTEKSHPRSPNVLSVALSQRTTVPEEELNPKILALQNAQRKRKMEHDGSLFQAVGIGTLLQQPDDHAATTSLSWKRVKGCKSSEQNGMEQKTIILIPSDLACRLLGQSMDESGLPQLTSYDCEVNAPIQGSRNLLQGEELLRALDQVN
Chain of Hepatocyte nuclear factor 6 (Homo sapiens) (Q9UBC0 whole entry, looked up): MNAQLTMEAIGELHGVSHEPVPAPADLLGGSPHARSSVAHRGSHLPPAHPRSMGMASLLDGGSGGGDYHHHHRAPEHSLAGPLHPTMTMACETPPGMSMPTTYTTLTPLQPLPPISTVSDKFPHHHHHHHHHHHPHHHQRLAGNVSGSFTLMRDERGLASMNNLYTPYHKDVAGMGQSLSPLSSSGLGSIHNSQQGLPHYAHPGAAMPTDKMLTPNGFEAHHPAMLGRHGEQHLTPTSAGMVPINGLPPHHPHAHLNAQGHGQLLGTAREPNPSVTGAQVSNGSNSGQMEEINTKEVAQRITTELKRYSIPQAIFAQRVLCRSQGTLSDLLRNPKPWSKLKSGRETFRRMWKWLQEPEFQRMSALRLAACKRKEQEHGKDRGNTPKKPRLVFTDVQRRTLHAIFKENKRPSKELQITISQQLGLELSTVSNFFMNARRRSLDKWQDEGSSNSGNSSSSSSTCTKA
Chain of Heat shock factor protein 1 (Homo sapiens) (Q00613 whole entry, looked up, the tested form may be a part): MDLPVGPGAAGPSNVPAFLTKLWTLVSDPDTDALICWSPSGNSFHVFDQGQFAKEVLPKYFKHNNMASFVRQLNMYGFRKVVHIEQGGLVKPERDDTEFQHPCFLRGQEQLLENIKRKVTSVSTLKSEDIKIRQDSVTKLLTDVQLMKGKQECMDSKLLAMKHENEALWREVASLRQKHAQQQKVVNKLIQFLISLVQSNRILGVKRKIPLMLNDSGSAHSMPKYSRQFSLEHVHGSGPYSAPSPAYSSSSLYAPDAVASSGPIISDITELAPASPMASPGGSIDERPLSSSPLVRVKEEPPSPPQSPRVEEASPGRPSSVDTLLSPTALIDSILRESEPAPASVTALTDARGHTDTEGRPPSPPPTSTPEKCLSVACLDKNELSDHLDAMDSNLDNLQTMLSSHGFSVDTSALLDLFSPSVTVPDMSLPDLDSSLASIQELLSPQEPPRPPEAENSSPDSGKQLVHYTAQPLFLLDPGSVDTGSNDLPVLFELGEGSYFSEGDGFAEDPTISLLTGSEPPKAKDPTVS
Chain of Paired box protein Pax-6 (Homo sapiens) (P26367 whole entry, looked up): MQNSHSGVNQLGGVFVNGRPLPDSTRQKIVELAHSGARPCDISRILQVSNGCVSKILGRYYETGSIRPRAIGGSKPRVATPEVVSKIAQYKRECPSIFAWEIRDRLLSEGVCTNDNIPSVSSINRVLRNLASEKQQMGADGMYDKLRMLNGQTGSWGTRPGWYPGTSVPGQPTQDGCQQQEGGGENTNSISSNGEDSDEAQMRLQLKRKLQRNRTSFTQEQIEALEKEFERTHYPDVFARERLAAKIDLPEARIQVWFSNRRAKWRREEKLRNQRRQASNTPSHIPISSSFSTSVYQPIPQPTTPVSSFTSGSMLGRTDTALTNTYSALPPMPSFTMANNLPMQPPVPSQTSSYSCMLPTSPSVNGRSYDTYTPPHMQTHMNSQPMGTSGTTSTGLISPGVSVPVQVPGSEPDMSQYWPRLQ
Chain of Transcription factor Sp1 (Homo sapiens) (P08047 whole entry, looked up): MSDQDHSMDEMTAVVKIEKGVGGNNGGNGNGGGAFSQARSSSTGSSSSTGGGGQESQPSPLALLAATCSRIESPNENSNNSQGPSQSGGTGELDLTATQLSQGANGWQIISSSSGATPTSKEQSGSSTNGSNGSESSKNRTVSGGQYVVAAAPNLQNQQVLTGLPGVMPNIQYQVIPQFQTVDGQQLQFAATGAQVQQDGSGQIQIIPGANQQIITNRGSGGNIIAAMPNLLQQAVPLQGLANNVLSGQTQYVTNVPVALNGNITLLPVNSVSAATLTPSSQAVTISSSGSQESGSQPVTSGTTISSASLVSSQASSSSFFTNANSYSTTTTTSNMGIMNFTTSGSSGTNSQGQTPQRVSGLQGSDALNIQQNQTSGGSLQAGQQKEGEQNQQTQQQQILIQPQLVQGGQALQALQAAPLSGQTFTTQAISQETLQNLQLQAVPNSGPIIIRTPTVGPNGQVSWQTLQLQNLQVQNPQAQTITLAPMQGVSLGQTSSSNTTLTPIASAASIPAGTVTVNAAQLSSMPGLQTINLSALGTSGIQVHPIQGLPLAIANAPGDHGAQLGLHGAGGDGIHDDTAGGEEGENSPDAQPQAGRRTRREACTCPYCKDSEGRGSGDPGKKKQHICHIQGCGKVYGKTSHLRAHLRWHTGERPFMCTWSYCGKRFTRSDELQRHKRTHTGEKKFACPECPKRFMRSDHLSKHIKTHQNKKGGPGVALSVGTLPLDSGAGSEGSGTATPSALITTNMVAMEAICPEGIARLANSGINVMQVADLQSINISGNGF

Regarding `NC(=O)N1c2ccccc2C=Cc2ccccc21`, the call in [1], in experiment [2], in [3], in [4], in experiment [5] and in [6] was inactive. Also, the result in experiment [8], in experiment [9], in [10], in experiment [11], in experiment [12] and in experiment [13] was inactive. The molecule was classed as inactive in experiment [14] and in [15]. The AC50 in experiment [7] was 34.8 µM (active).

For the molecule `O=C(O)c1ccc2c(c1)nc(C(=O)NC1CCN(C3CC3)CC1)n2Cc1cc(-c2ccc(Cl)s2)on1`, the result in experiment [1], in [2], in experiment [3], in experiment [4], in experiment [16] and in [17] was inactive. Further, the outcome in [5], in experiment [6], in experiment [7], in experiment [9], in experiment [10] and in experiment [11] was inactive. Besides, the outcome in experiment [12], in [13], in experiment [18], in experiment [14] and in experiment [15] was inactive. Moreover, the half-maximal activity concentration (AC50) in experiment [8] was 0.149 µM (active).

Take `NC(=O)NN=Cc1ccc([N+](=O)[O-])o1`: the molecule was classed as inactive in experiment [19], in experiment [1], in experiment [2], in [3], in experiment [16] and in [5]. For the same molecule, the outcome in experiment [6], in experiment [20], in experiment [7], in [8], in experiment [9] and in experiment [10] was inactive. For the same molecule, the outcome in [11], in experiment [12], in [13], in experiment [14] and in [15] was inactive.

For the molecule `CC(C)C(=O)Nc1ccc([N+](=O)[O-])c(C(F)(F)F)c1`, the outcome in experiment [1], in [2], in experiment [3], in experiment [6], in experiment [9] and in [10] was inactive. For the same molecule, the call in [11], in experiment [12], in experiment [13], in experiment [18], in experiment [14] and in experiment [15] was inactive. The AC50 in [17] is 167 µM (active); in experiment [5], 100 µM (active); in [7], 2.87 µM (active).

Consider `CC(=O)c1ccccc1`, for which the molecule was classed as inactive in [1], in experiment [2], in experiment [3], in experiment [4], in experiment [17] and in [5]. In addition, the outcome in experiment [6], in experiment [20], in [7], in [8], in experiment [10] and in experiment [11] was inactive. Besides, the outcome in [12], in [13], in experiment [18], in [14] and in [15] was inactive.

For `Cc1ccc(S(=O)(=O)NC(=O)NN2CCCCCC2)cc1`, the result in [19], in experiment [1], in [2], in experiment [3], in [16] and in experiment [17] was inactive. Further, the molecule was classed as inactive in [5], in experiment [6], in [20], in experiment [7], in experiment [8] and in experiment [9]. The molecule was classed as inactive in experiment [10], in experiment [11], in [12], in [13], in [18] and in [14]. Further, the call in experiment [15] was inactive.

As for `COCc1nnc(-c2ccc[n+]([O-])c2)n1-c1c(Cl)c(Cl)cc2[nH]c(=O)c(=O)[nH]c12`, the call in [1], in experiment [2], in [3], in experiment [4], in [16] and in experiment [5] was inactive. Further, the molecule was called inactive in experiment [20], in experiment [7], in [9], in [10], in [11] and in experiment [12]. Moreover, the outcome in [13], in experiment [18], in [14] and in experiment [15] was inactive.
